Data reported in ChEMBL document CHEMBL3988442, “University of Dundee, Small-Polar-MMV Screening Library” (2021).
Out of some 69,000 compounds screened, about 950 (1.4%) showed an effect of 50% or more. This excerpt belongs to a sample that is enriched for strong results.

These compounds were tested on Mycobacterium tuberculosis (assay: Cornell M. t heat shock assay; note: in the data most compounds retested in dose-response had high values).
Format: functional, organism-based
Parameters: dose or concentration left out as unconfirmed

| Structure (SMILES) | Percent Effect [%] |
| --- | --- |
| Cn1ccc(CN2CCCC23CCN(Cc2nccn2C)CC3)n1.O=C(O)C(F)(F)F.O=C(O)C(F)(F)F | 9.444 |
| Cl.Clc1ccccc1CN1CCc2nc(C3CCCCN3)ncc2C1 (centres undefined) | 12.35 |
| CCc1nc(C)cc(N2CCN(C(=O)[C@@H]3C[C@@H]4C=C[C@H]3C4)CC2)n1 | -1.962 |
| CN1CCOC(CNCc2csc(C3CCCC3)n2)C1 (centres undefined) | 51.17 |
| O=c1[nH]c(-c2ccccn2)nc2c1CCN(S(=O)(=O)N1CCCC1)C2 | 87.3 |
| CC(NC(=O)OC(C)(C)C)c1nnc(S(=O)(=O)Cc2ccc(Cl)cc2)o1 (centres undefined) | 103.1 |
| COCCNc1nc(-n2nc(C)cc2C)nc2sc3c(c12)CCCC3 | 40.33 |
| CN(Cc1nc2ccccc2n1C)CC1CCCN1c1cccnn1 (centres undefined) | 101.2 |
| Cc1nc(C)n(CC2CCCN(c3ncnc4sccc34)C2)n1 (centres undefined) | 24.39 |
| c1cnn(CC2CN(c3ncnc4ccsc34)CCO2)c1 (centres undefined) | 105.5 |
| Cn1cc(-c2ncc3c(c2C(=O)O)CCN(Cc2ccccn2)C3)cn1.O=C(O)C(F)(F)F.O=C(O)C(F)(F)F | 44.96 |
| COc1cccc(S(=O)(=O)NC(=O)CCC2CCCO2)c1 (centres undefined) | 15.02 |
| CN(C)C(C(=O)N1CCSCC1)c1ccccc1F (centres undefined) | 7.911 |
| CCc1onc(C)c1C(=O)N1CCC(c2cc3ncccc3cn2)CC1 | 13.11 |
| CN(CCc1ccccc1)Cc1nc2c(cnn2C)c(=O)[nH]1 | 14.44 |
| O=C1NCCCC1NC(=O)C1(c2cccc(Cl)c2)CCC1 (centres undefined) | 0.8202 |
| CN(C)[C@@H]1CN(C(=O)Cc2ccc(F)cc2)[C@@H]2CCCO[C@H]12.O=C(O)C(F)(F)F | -22.98 |
| Cc1ccc(N2CCCC3(COCCN(c4ccccn4)C3)C2)nn1.O=C(O)C(F)(F)F (centres undefined) | -19.77 |
| CC(C)Cc1nc(-c2ccnc(N3CCNCC3)n2)no1.Cl.Cl | -11.54 |
| COCCN1C(=O)CC(N2CCN(c3ccc(OC)cc3)CC2)C1=O (centres undefined) | 70.99 |
| O=S(=O)(c1ccc2c(c1)OCCO2)N1CCc2ccccc2C1 | -4.595 |
| Cc1cnn(CC2CN(Cc3nc4ccccc4s3)CCO2)c1 (centres undefined) | -2.009 |
| COCCNS(=O)(=O)c1cccc2c1CN(C(=O)c1ccccc1)CC2 | -0.08173 |
| COc1cccc(CN2CCC3(CC2)CCN(C(=O)[C@@H]2CCCO2)C3)c1.O=C(O)C(F)(F)F | -4.383 |

| Structure (SMILES) | Percent Effect [%] |
| --- | --- |
| O=C(O)C(F)(F)F.O=C1CC(c2cccnc2)C2(CCN(S(=O)(=O)C3CC3)CC2)N1 (centres undefined) | -6.88 |
| C=C(C)CSc1nnc(CCNC(=O)OC(C)(C)C)o1 | 54.16 |
| CS(=O)(=O)c1nccn1Cc1ccc(C(N)=O)cc1 | 2.892 |
| O=C(NCC(=O)N1CC2(CCCC2)c2c(F)cccc21)C1CC1 | 55.94 |
| CN(Cc1cccnc1)[C@@H]1CN(C(=O)c2ccno2)[C@@H]2CCCO[C@H]12.O=C(O)C(F)(F)F.O=C(O)C(F)(F)F | 0.2387 |
| Cc1cccc(CN2CC[C@@H]3[C@@H]2CCN3C(=O)Cc2ccsc2)n1.O=C(O)C(F)(F)F.O=C(O)C(F)(F)F | -13.99 |
| O=C(NCc1ccccn1)[C@@H]1COC[C@H]2CN(C3CCOCC3)C[C@H]21.O=C(O)C(F)(F)F.O=C(O)C(F)(F)F | 0.9957 |
| O=C(NCC1CC1)[C@@H]1C[C@@H]2CCN(Cc3ccoc3)C[C@@H]2O1 | -11.78 |
| CC(=O)N1N=C(Cc2ccccc2)OC1C(=O)NCC(=O)OC(C)(C)C (centres undefined) | 11.49 |
| Cc1nc(Nc2ncc(C)s2)cc(C2CCCN2S(C)(=O)=O)n1 (centres undefined) | -9.231 |
| COc1c(CNC(c2ccccc2)c2nccn2C)c(C)nn1C (centres undefined) | -17.9 |
| CC1CN(CC2CCCCC2)CCN1c1ccc2nncn2n1 (centres undefined) | 16.09 |
| CC(C)COC(=O)N1CC(=O)N(Cc2ccc(Cl)cc2)CC(O)C1 (centres undefined) | 47.42 |
| O=C(O)C(F)(F)F.O=C(O)C(F)(F)F.O=C(O)C(F)(F)F.O=C1C[C@H]2[C@@H](CCN2Cc2ccccn2)N1CCN1CCOCC1 | -15.17 |
| Cc1cc2nc(C(C)C)cc(NCC(c3ccccn3)N(C)C)n2n1 (centres undefined) | 107.7 |
| COCCN1CCc2c(CNC(=O)c3nccn3C)cncc2C1.Cl.Cl.Cl | 7.945 |
| Cc1nc(C(=O)N[C@H]2COC[C@@H]2N2CCCCC2)cs1 | -0.7621 |
| Clc1cccc(CNC2CCN(CCc3ccncc3)CC2)c1 | -16.56 |
| COCCN1C[C@H]2CC[C@@H]1CN(Cc1ccc3ccccc3n1)C2 | 46.17 |
| NC(=O)C1CCN(C(=O)Cc2cnc(-c3c(Cl)cccc3Cl)s2)CC1 | 65.47 |
| Cc1ccc(CNCc2c[nH]nc2C(C)(C)C)c(OC2CCOC2)c1 (centres undefined) | 18.1 |
| CN1CCN(C(=O)CCc2cccnc2)c2ccc(F)cc21 | 15.62 |
| COc1ccc(-c2cc(C3CCNCC3)ccn2)cc1.Cl | -16.31 |
| O=C(c1ccoc1)N1CC[C@H]2C[C@@H](c3nnc(C4CC4)o3)O[C@@H]2C1 | 19.79 |

| Structure (SMILES) | Percent Effect [%] |
| --- | --- |
| Cc1ccoc1C(=O)N1CC[C@@H]2CN(C3CCOCC3)CCO[C@@H]2C1.O=C(O)C(F)(F)F | 6.269 |
| CCOCCCn1c(NC(=O)c2ccc(C)nc2)nc2ccccc21 | 25.39 |
| Clc1ccc2cccnc2c1CN1CCCC(Cn2cncn2)C1 (centres undefined) | 18.36 |
| COCCNC1(c2ccc(Cl)cc2)CCOCC1 | 20.91 |
| c1ccc(OCCNc2ncnc3sc4c(c23)CCNC4)cc1 | 56.72 |
| CCN(C(=O)C(C)S(=O)(=O)Cc1nc(C)no1)c1ccccc1 (centres undefined) | -1.269 |
| Cc1cc(C2CCCN(CC(=O)N3CCc4ccccc43)C2)n[nH]1 (centres undefined) | -11.71 |
| CN(Cc1ccccc1OC(F)(F)F)C(=O)C1CC1 | 6.346 |
| CC(=O)N1N=C(c2ccccc2)OC1C(=O)NCCC1=CCCCC1 (centres undefined) | -12.6 |
| Cc1ccc(CN2CCC3(CC2)C(=O)N(C)c2ccccc23)s1.O=C(O)C(F)(F)F | 67.96 |
| Cc1cc(C2CCNCC2)nc(-c2ccsc2)n1.Cl | -13.2 |
| CN(C)CCCNCCC(c1ccccc1)C1CCOC(C)(C)C1.O=C(O)C(=O)O (centres undefined) | 21.84 |
| O=C(NCCc1cccs1)[C@H]1CO[C@H]2CCNC[C@H]2C1.O=C(O)C(F)(F)F | 0.5431 |
| Cc1cc(-n2cncn2)n2ncnc2n1 | 61.29 |
| O=C(O)C(F)(F)F.O=C(c1ccc[nH]1)N1CCn2cc(Cn3cccn3)nc2C1 | -0.1806 |
| CC(C)CCN1C2(CCN(Cc3nccs3)C2)c2ccccc2S1(=O)=O.O=C(O)C(F)(F)F (centres undefined) | 47.98 |
| CCN1CCN(CCCNC(=O)c2cc3ccc(C)cc3nc2C)CC1 | -11.33 |
| CCc1ccc(CN(C/C=C/c2ccccc2)CCOC)nc1 | 98.48 |
| CSCCC(O)C(=O)N1CCN(Cc2cccc(Cl)c2)CC1 (centres undefined) | 31.13 |
| Cc1ccc(-c2nc(CN3CC(n4nc(C)cc4C)C3)no2)cc1 | 24.47 |
| Cc1noc(C)c1CN(C)Cn1c(=O)oc2ccccc21 | -12.14 |
| c1cncc(-c2nc3c(c(NCC4(c5ccncc5)CC4)n2)CCC3)c1 | -38.69 |
| O=C(NCCOCCO)c1cccnc1Oc1ccc(Cl)cc1 | 43.92 |
| Cc1cnn(CC2CCCN2Cc2nc(C)c3ccccc3n2)c1 (centres undefined) | 101.6 |

| Structure (SMILES) | Percent Effect [%] |
| --- | --- |
| CCn1c(Cn2cncn2)nnc1C1CCN(C[C@H]2[C@@H]3CNC[C@@H]32)CC1 | -28.34 |
| Cc1ccc(-c2nc(CNC(C)Cn3cccn3)cs2)o1 (centres undefined) | 55.14 |
| COc1ccc(CN2C[C@H]3C[C@H](CN(C)C)O[C@H]3C2)cc1.O=C(O)C(F)(F)F.O=C(O)C(F)(F)F | -20.17 |
| CCC(C)NC(=O)Cn1ccc2c(C)nn(CC)c2c1=O (centres undefined) | -10.24 |
| CNc1cc(C2CCCNC2)nc(C)n1.Cl.Cl (centres undefined) | -17.65 |
| CN1CCN(c2ccc3ccc(C(=O)N4CCCCO4)cn23)CC1.O=C(O)C(F)(F)F | 28.6 |
| Cc1cc(CN2CCC(CNC(=O)c3nccc4ccccc34)C2)[nH]n1 (centres undefined) | 59.25 |
| CN(C)C(=O)N1C[C@@H]2CC[C@H](C1)N(S(=O)(=O)c1cccnc1)C2 | -21.11 |
| Clc1ccc2cccnc2c1CN1CCCC1Cn1cncn1 (centres undefined) | 52.22 |
| Cn1cc(CN2C[C@H]3CCC[C@@]3(COCC3CC3)C2)cn1.O=C(O)C(F)(F)F | 12.92 |
| O=C(O)C(F)(F)F.c1coc(CN2CCCn3c(nnc3Cn3cccn3)C2)c1 | -27.42 |
| CCCc1noc(CCC(=O)NC(C)c2nnc3n2CCCCC3)n1 (centres undefined) | -4.52 |
| O=C1CCNc2ccc(F)cc2CN1Cc1ccco1 | 32.83 |
| Cl.Cn1ccnc1C1(O)CCN(C(=O)CCc2ccccc2)CC1 | 1.719 |
| COc1cccc(CN2CC(O)CN(C(=O)C(C)(C)C)CC2=O)c1OC (centres undefined) | 90.93 |
| COCCCNC(=O)c1cc(-c2cnc(N(C)C)nc2)cn1CC1CC1.O=C(O)C(F)(F)F | 0.3583 |
| Fc1cccc(Nc2nc(N3CCCC3)nc3c2CNCC3)c1 | 102.4 |
| CN(C)CCOCC1CN(Cc2cccs2)Cc2ccnn2C1.O=C(O)C(F)(F)F.O=C(O)C(F)(F)F.O=C(O)C(F)(F)F (centres undefined) | -22.31 |
| CCn1cc(NC(=O)CN2C(=O)CC(C)(C)c3ccccc32)cn1 | 52.7 |
| CCc1cnc(N2Cc3cnc(C(C)(C)C)nc3C2)nc1 | 15.36 |
| Cc1nc(CN(C)C2CCN(Cc3nc4ccccc4s3)C2)no1 (centres undefined) | -21.16 |
| CCOCCCn1c(NC(=O)c2cc(C)no2)nc2ccccc21 | 4.963 |
